Data published in PubChem BioAssay (NCI).
This is part of a sample that, as a whole, favours compounds with a hit. Of some 83,000 tested, about 20% had one in any assay.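 Step 1: grow cells in 96-well plates. Step 2: add test compound at a single concentration. Step 3: incubate 48 h. Step 4: record percent growth.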 Active and inactive are the calls of the source. The calls were made as follows: active = growth percent below 10; inactive = the rest.

What was measured:
Experiment in all cases: NCI-60 one-dose screen, 48 h (100 = growth as untreated, 0 = no growth, -100 = all killed)
Conditions in all cases: 10 µM unless noted
NCI-H23 lung = system: NCI-H23 lung
NCI-H226 lung = system: NCI-H226 lung
NCI-H322M lung = system: NCI-H322M lung
HOP-62 NSCLC = system: HOP-62 NSCLC
NCI-H460 lung = system: NCI-H460 lung
HOP-92 NSCLC = system: HOP-92 NSCLC
NCI-H522 lung = system: NCI-H522 lung
A549/ATCC NSCLC = system: A549/ATCC NSCLC
786-0 renal = system: 786-0 renal
COLO 205 colon = system: COLO 205 colon

Measured: growth

O=C(Nc1ncc(Cc2ccc(Cl)cc2)s1)c1ccc2c(c1)OCCO2
inactive: NCI-H23 lung 37% | NCI-H226 lung 23.5% | NCI-H322M lung 46.8% | HOP-62 NSCLC 26.8% | HOP-92 NSCLC 60.6% | A549/ATCC NSCLC 18% | 786-0 renal 38.7%
active: NCI-H460 lung 8% | NCI-H522 lung 2.46% | COLO 205 colon -13.7%

C=C(C)Cn1c(SCC(=O)c2cccs2)nc2sc3c(c2c1=O)CCCC3
inactive: NCI-H23 lung 72.8% | NCI-H226 lung 58.3% | NCI-H322M lung 67.9% | HOP-62 NSCLC 73.5% | HOP-92 NSCLC 92.4% | NCI-H522 lung 58.1% | A549/ATCC NSCLC 41.1% | 786-0 renal 52.6% | COLO 205 colon 43.6%
active: NCI-H460 lung 8.41%

O=C1c2cccnc2C(=O)c2c1c(C(=O)OCCCN1CCOCC1)c1ccccn21
active: NCI-H23 lung -32.1% | NCI-H226 lung -6.42% | NCI-H322M lung -51.5% | HOP-62 NSCLC -25.6% | NCI-H460 lung -60% | HOP-92 NSCLC -20.6% | NCI-H522 lung -75.1% | A549/ATCC NSCLC -25% | 786-0 renal -18.4% | COLO 205 colon -75.8%

COC(=O)CNC(=O)c1ccc(NC(=O)c2[nH]c(C)c(Cl)c2Cl)c(O[C@H]2CCNC2)c1
inactive: NCI-H23 lung 98.7% | NCI-H226 lung 104% | NCI-H322M lung 109% | HOP-62 NSCLC 95.6% | NCI-H460 lung 108% | HOP-92 NSCLC 99% | NCI-H522 lung 97.7% | A549/ATCC NSCLC 105% | 786-0 renal 102% | COLO 205 colon 110%

COc1ccc(Cn2cc(C(=O)N=Nc3c(O)[nH]c4ccc(Br)cc34)nn2)cc1
inactive: NCI-H23 lung 102% | NCI-H226 lung 97.5% | NCI-H322M lung 102% | HOP-62 NSCLC 111% | NCI-H460 lung 111% | HOP-92 NSCLC 114% | NCI-H522 lung 89.1% | A549/ATCC NSCLC 95.1% | 786-0 renal 99.6% | COLO 205 colon 115%

COc1cc(C(=O)n2nc(NCCCc3ccccc3)c3cc(N)ccc32)cc(OC)c1OC
inactive: NCI-H23 lung 92.8% | NCI-H226 lung 89.7% | NCI-H322M lung 106% | HOP-62 NSCLC 93.5% | NCI-H460 lung 102% | HOP-92 NSCLC 88.9% | NCI-H522 lung 74.6% | A549/ATCC NSCLC 93.3% | 786-0 renal 96.1% | COLO 205 colon 113%

O=C(Nc1ccccc1C(F)(F)F)C1=NCCCCN1
inactive: NCI-H23 lung 98.5% | NCI-H226 lung 96.1% | NCI-H322M lung 95.1% | HOP-62 NSCLC 100% | NCI-H460 lung 105% | HOP-92 NSCLC 97.9% | NCI-H522 lung 86.8% | A549/ATCC NSCLC 102% | 786-0 renal 98.8% | COLO 205 colon 110%

CN(C)c1ccc(Cc2cc(-c3ccccc3)nn(C/C(=N/O)c3ccccc3)c2=O)cc1
inactive: NCI-H23 lung 57.4% | NCI-H226 lung 60.5% | NCI-H322M lung 80.4% | HOP-62 NSCLC 75.1% | NCI-H460 lung 42.6% | HOP-92 NSCLC 55.9% | NCI-H522 lung 41.2% | A549/ATCC NSCLC 30.2% | 786-0 renal 75.4% | COLO 205 colon 58.4%

COc1ccc(-n2c(=O)n(-c3ccc(-c4nc5ccc(F)cc5s4)cc3)c(=O)c3cccnc32)cc1
inactive: NCI-H23 lung 89.9% | NCI-H226 lung 105% | NCI-H322M lung 102% | HOP-62 NSCLC 89.2% | NCI-H460 lung 110% | HOP-92 NSCLC 118% | NCI-H522 lung 88.8% | A549/ATCC NSCLC 96.5% | 786-0 renal 99.5% | COLO 205 colon 106%

COc1cc(CNC(=O)CCCC/C=C/C(C)C)ccc1OCc1cn(-c2ccc(C(F)(F)F)cc2)nn1
inactive: NCI-H23 lung 94.6% | NCI-H226 lung 53.6% | NCI-H322M lung 96.1% | HOP-62 NSCLC 64.6% | NCI-H460 lung 16.7% | HOP-92 NSCLC 13.8% | NCI-H522 lung 75.6% | A549/ATCC NSCLC 49% | COLO 205 colon 72.6%
active: 786-0 renal 2.94%

CN1CC(c2ccccc2)C(C(=O)c2ccc(Br)cc2)C12C(=O)Nc1ccccc12 (stereo not given)
inactive: NCI-H23 lung 96.2% | NCI-H226 lung 90.5% | NCI-H322M lung 103% | HOP-62 NSCLC 94.8% | NCI-H460 lung 99.4% | HOP-92 NSCLC 86.3% | NCI-H522 lung 83% | A549/ATCC NSCLC 92.2% | 786-0 renal 97.8% | COLO 205 colon 112%

CC1=C(C(=O)c2ccccc2)C(c2ccc3c(c2)OCO3)NC(=S)N1 (stereo not given)
active: NCI-H460 lung 8.05%
inactive: NCI-H23 lung 48% | NCI-H226 lung 66.5% | NCI-H322M lung 67.7% | HOP-62 NSCLC 51.8% | HOP-92 NSCLC 92.3% | NCI-H522 lung 38.3% | A549/ATCC NSCLC 40.3% | 786-0 renal 58.9% | COLO 205 colon 47.6%

C#CCOc1cccc(Nc2ncnc3c(NC(=O)CCl)cccc23)c1
active: NCI-H23 lung 6.09% | HOP-92 NSCLC -62.1% | NCI-H522 lung -73.5% | 786-0 renal -45.4% | COLO 205 colon -55.5%
inactive: NCI-H226 lung 48.9% | NCI-H322M lung 72.5% | HOP-62 NSCLC 95.7% | NCI-H460 lung 51.2% | A549/ATCC NSCLC 47.4%

C#CCOc1ccc(C2=NN(C)C3N=C(Cl)c4ncn(C)c4N23)cc1OCC#C (stereo not given)
inactive: NCI-H23 lung 89.7% | NCI-H226 lung 83.4% | NCI-H322M lung 90.2% | HOP-62 NSCLC 95.5% | NCI-H460 lung 105% | HOP-92 NSCLC 79.8% | NCI-H522 lung 87.3% | A549/ATCC NSCLC 104% | 786-0 renal 105% | COLO 205 colon 102%

O=C(O)c1nn(-c2ccc(Cl)cc2)nc1N1CCCC1
inactive: NCI-H23 lung 91% | NCI-H226 lung 90.8% | NCI-H322M lung 97.7% | HOP-62 NSCLC 97.5% | NCI-H460 lung 101% | HOP-92 NSCLC 77.1% | NCI-H522 lung 89.3% | A549/ATCC NSCLC 101% | 786-0 renal 100% | COLO 205 colon 111%

O=C(NS(=O)(=O)c1ccccc1)n1cc(-c2ccncc2)c(-c2cc(O)cc(Cl)c2)n1
inactive: NCI-H23 lung 104% | NCI-H226 lung 104% | NCI-H322M lung 108% | HOP-62 NSCLC 115% | NCI-H460 lung 111% | HOP-92 NSCLC 103% | NCI-H522 lung 76.1% | A549/ATCC NSCLC 97.5% | 786-0 renal 98% | COLO 205 colon 114%

Nc1nc(N)c2c(n1)NC(c1ccc3c(c1)OCO3)CC(c1cccc(Nc3ccncc3)c1)=N2 (stereo not given)
inactive: NCI-H23 lung 90% | NCI-H226 lung 84.6% | NCI-H322M lung 96.9% | HOP-62 NSCLC 90.4% | NCI-H460 lung 96.5% | HOP-92 NSCLC 70.7% | NCI-H522 lung 77.3% | A549/ATCC NSCLC 79.6% | 786-0 renal 96.9% | COLO 205 colon 86.3%

C#CCOc1cc(/C=N/Nc2nc(-c3ccc(OC)cc3)cs2)ccc1O
inactive: NCI-H23 lung 58.8% | NCI-H226 lung 89.6% | NCI-H322M lung 92.4% | HOP-62 NSCLC 97% | NCI-H460 lung 88.4% | HOP-92 NSCLC 86.3% | NCI-H522 lung 76.1% | A549/ATCC NSCLC 74.2% | 786-0 renal 92.6% | COLO 205 colon 103%

CCCCCCCCNc1ncnc2c1ncn2Cc1nnc2c3ccccc3c(Cl)nn12
active: HOP-92 NSCLC 3.23%
inactive: NCI-H23 lung 59.6% | NCI-H226 lung 39.9% | NCI-H322M lung 77.8% | HOP-62 NSCLC 54.3% | NCI-H460 lung 53.3% | NCI-H522 lung 52.9% | A549/ATCC NSCLC 73.1% | 786-0 renal 47.7% | COLO 205 colon 65.5%

CCCCC#Cc1c(I)n(C2OC(CO[Si](C)(C)C(C)(C)C)C3OC(C)(C)OC32)c(=O)[nH]c1=O (stereo not given)
inactive: NCI-H23 lung 78% | NCI-H226 lung 88.2% | NCI-H322M lung 84.3% | HOP-62 NSCLC 102% | NCI-H460 lung 107% | NCI-H522 lung 79.9% | A549/ATCC NSCLC 94% | 786-0 renal 82.4%
active: HOP-92 NSCLC -30.5% | COLO 205 colon -59.1%

O=[N+]([O-])c1ccc(Oc2cccc3c(Oc4ccc([N+](=O)[O-])cc4[N+](=O)[O-])cccc23)c([N+](=O)[O-])c1
inactive: NCI-H23 lung 75.3% | NCI-H226 lung 83.9% | NCI-H322M lung 92.4% | HOP-62 NSCLC 79.6% | NCI-H460 lung 93.4% | HOP-92 NSCLC 62% | NCI-H522 lung 74.6% | A549/ATCC NSCLC 83% | 786-0 renal 108% | COLO 205 colon 102%

Cn1ccnc1C(=O)/C=C/c1ccc(C(=O)Nc2ccccc2F)cc1
active: HOP-62 NSCLC 3.72% | NCI-H460 lung -0.603%
inactive: NCI-H23 lung 27.4% | NCI-H226 lung 50.7% | NCI-H322M lung 14.6% | HOP-92 NSCLC 16.2% | NCI-H522 lung 39.7% | A549/ATCC NSCLC 17.1% | 786-0 renal 18.5% | COLO 205 colon 32.7%

CCOC(=O)c1c(NC(=S)Nc2ccc([N+](=O)[O-])cc2)sc2c1CCCCC2
inactive: NCI-H23 lung 69.4% | NCI-H226 lung 70.8% | NCI-H322M lung 83.5% | HOP-62 NSCLC 102% | NCI-H460 lung 69.7% | NCI-H522 lung 58.7% | A549/ATCC NSCLC 84.4% | 786-0 renal 92.9% | COLO 205 colon 105%
active: HOP-92 NSCLC 0.0405%

N#C/C(=C\c1cccc2cnccc12)N1N=NC2C=CC=CC21 (stereo not given)
active: HOP-92 NSCLC -14.6%
inactive: NCI-H23 lung 48.5% | NCI-H226 lung 68.7% | NCI-H322M lung 67.2% | HOP-62 NSCLC 79.9% | NCI-H460 lung 40.8% | NCI-H522 lung 14.1% | A549/ATCC NSCLC 64.2% | 786-0 renal 53.1% | COLO 205 colon 47.4%

CCN1C(=O)N(CC)C2C1NN=c1s/c(=C\c3ccc([N+](=O)[O-])cc3)c(=O)n12 (stereo not given)
inactive: NCI-H23 lung 47% | NCI-H226 lung 66.8% | NCI-H322M lung 54.6% | HOP-62 NSCLC 42.6% | HOP-92 NSCLC 79.2% | A549/ATCC NSCLC 30.4% | 786-0 renal 44.1% | COLO 205 colon 13.3%
active: NCI-H460 lung 8.23% | NCI-H522 lung -0.229%

CCc1ccc(Cc2cnc(NC(=O)c3cc(C)oc3C)s2)cc1
inactive: NCI-H23 lung 52.8% | NCI-H226 lung 66.3% | NCI-H322M lung 56.8% | HOP-62 NSCLC 56.9% | NCI-H460 lung 18.6% | HOP-92 NSCLC 45% | NCI-H522 lung 19.6% | A549/ATCC NSCLC 34.7% | 786-0 renal 41.2% | COLO 205 colon 48.6%

CC1(C)CC[C@]2(CO)CC[C@]3(C)[C@H](CC[C@@H]4[C@@]5(C)CC[C@H](O)C(C)(C)[C@@H]5CC[C@]43C)[C@H]2[C@H]1O
inactive: NCI-H23 lung 87.1% | NCI-H226 lung 79.1% | NCI-H322M lung 69.2% | HOP-62 NSCLC 54.6% | NCI-H460 lung 21% | HOP-92 NSCLC 105% | NCI-H522 lung 84.8% | A549/ATCC NSCLC 56.8% | 786-0 renal 79.3% | COLO 205 colon 93.8%
